Hits are enriched below; roughly 3.5% of the tested compounds scored in any of these assays.
TEAD-YAP inh: TEAD-YAP interaction inhibition; HEK-TIYL cells, TEAD-Gal4/YAP UAS-luciferase luminescence; inhibition, % at 9.12 µM; actives 1.4% (n = 640,000); in the data active = inhibition above about 32%;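 also: 0% = median of test compound wells and 100% = reference inhibitor wells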
FBW7 activator: activators of human E3 ligase FBW7; normalized activity (activation), % at 26.1 µM; AID 1259310; actives 0.13% (n = 650,000); Q969H0; AlphaScreen FBW7–phospho-cyclin E peptide binding, activator screen; in the data active = normalized activity above about 1.9%;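 also: purified mutant Fbw7 with reduced substrate affinity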
Target sequence (Q969H0 whole entry, looked up): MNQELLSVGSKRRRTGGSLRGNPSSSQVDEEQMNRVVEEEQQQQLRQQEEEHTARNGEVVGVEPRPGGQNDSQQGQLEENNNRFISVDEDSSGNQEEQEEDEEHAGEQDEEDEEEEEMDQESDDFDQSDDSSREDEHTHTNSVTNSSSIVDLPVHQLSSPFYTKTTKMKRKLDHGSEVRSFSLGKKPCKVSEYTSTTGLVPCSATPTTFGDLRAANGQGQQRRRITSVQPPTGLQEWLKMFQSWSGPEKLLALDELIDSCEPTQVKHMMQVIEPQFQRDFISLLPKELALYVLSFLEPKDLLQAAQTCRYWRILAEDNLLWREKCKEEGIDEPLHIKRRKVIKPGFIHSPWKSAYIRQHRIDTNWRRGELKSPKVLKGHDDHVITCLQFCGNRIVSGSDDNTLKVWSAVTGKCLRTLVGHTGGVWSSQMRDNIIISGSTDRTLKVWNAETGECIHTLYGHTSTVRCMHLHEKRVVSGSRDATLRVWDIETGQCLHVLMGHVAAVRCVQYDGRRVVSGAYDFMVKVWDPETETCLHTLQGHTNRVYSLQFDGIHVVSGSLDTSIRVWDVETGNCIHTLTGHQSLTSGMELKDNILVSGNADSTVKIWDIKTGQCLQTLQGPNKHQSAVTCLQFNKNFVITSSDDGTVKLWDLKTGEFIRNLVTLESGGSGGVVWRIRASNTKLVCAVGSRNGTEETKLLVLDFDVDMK
GPR151 activ: human GPR151 activation; Q8TDV0; PathHunter beta-arrestin GPR151 cells, luminescence; activation, % at 11.2 µM; actives 1% (n = 650,000); in the data active = activation above about 4.9%;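 also: 0% = median of compound wells and 100% = cells with positive control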
MITF primary: inhibitors of human MITF. O75030. actives 0.91% (n = 650,000). AlphaScreen MITF homodimerization, bead proximity signal. inhibition, % at 2.6 µM; in the data active = inhibition above about 50%;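 also: 0% = vehicle wells with protein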
Active calls of the source: *; . = not tested or not shown.

SMILES	TEAD-YAP inh	FBW7 activator	GPR151 activ	MITF primary
Cc1ccc2nc(NC(=O)c3cccc4ccccc34)sc2c1	37*	0	1	14
Cc1nc2c(c(C)nn2C(C)(C)C)c(C)c1CCC(=O)N1CCCCC1	35*	0	0	13
COc1cccc(C2=Nn3c(nnc3-c3ccccc3O)SC2)c1	-1	1	-1	-8
COc1ccc(-c2nc(NCCN3CCOCC3)c3ncn(-c4ccsc4)c3n2)cn1	35*	0	-1	20
O=C(N/N=C/c1ccc(Cl)cc1)c1n[nH]c2c1CCCC2	19	0	0	17
Cc1ccc(OCCN(C)C2CCN(c3cccc(NC(=O)c4cccnc4)c3)CC2)cc1	13	0	0	-2
CCCn1cc(-c2ccnc(Nc3ccc(-n4cnc(C)n4)cc3)c2)c(-c2ccc(F)cc2)n1	-7	0	1	29
COc1ccc(Nc2nc(C(=O)N3CCCCC3)cs2)c(OC)c1	1	0	1	2
O=C(Nc1ccccc1)c1ccc(Cl)c(S(=O)(=O)Nc2ccc(I)cc2)c1	36*	0	0	4
CN(Cc1ccccc1)C(=O)c1cc(COc2cccc3cnccc23)on1	33*	0	-3	12
COc1ccc(C2C(C(=O)Nc3ccc(Br)cc3C)c3cc(OC)c(OC)cc3C(=O)N2C)cc1OC (stereo not given)	7	0	0	-10
COc1ccc(CNc2c(-c3ccc(O)cc3O)nc3cnccn23)cc1	65*	0	0	-4
O=Cc1ccccc1OCC(=O)Nc1ccccc1	32*	1	-3	15
Nc1c2ccccc2nc2ccccc12 (tested in a mixture with another compound)	71*	0	-1	-2
CCOC(=O)CNC(=O)CSc1nnc(CNc2nc(-c3ccccc3)cs2)n1C	0	0	0	9
COc1ccc(S(=O)(=O)N2CCN(c3cc(-n4ccnc4)ncn3)CC2)c(C)c1C	56*	0	1	-14
CCc1c(C(=O)c2ccc(Cl)cc2)oc2ccc3c(C)cc(=O)oc3c12	-6	1	-2	28
Cc1ccc(C)c(S(=O)(=O)NCC(c2ccco2)S(=O)(=O)c2ccccc2)c1 (stereo not given)	2	0	3	2
Oc1ccc(CCNc2nc(-c3ccc(N4CCOCC4)nc3)nc3c2ncn3-c2ccccc2)cc1	41*	1	3	12
CCN(CC)c1ccc(NC(=O)/C=C\c2ccccc2)cc1	-27	0	-1	9
CCOc1ccc(Nc2nc(-c3c(C)nc4cc(C)ccn34)cs2)cc1	67*	0	2	0
CN=c1scc(C)n1/N=C/c1ccc(O)c(O)c1O	18	-1	0	13
CCCN(CCC)C(=O)C(=O)c1c(C)[nH]c2ccccc12	5	0	0	-3
Cc1ncn(-c2ccc(Nc3ncc4cccc(-c5cnn(CC6CC6)c5)c4n3)cc2)n1	49*	0	0	11
CC(C)n1cnc2c(NC3CCN(Cc4ccccc4)CC3)nc(-c3ccc4c(ccn4C)c3)nc21	2	0	-1	11
SMILES	TEAD-YAP inh	FBW7 activator	GPR151 activ	MITF primary
COc1cccc(-c2cc(C(=O)N3CCCC3)no2)c1	38*	0	-4	10
COc1cc(OC)c(OC)cc1CN1CCC(O)CC1	16	0	1	22
C[C@@H]1CN(C(=O)C2CC23CCN(Cc2cccc(Cl)c2)CC3)C[C@H](C)O1 (stereo not given in full)	-9	0	-1	21
O=C1N/C(=C/c2ccccc2Br)C(=O)N1Cc1ccc(F)cc1	2	0	-2	-4
Cc1ccc(/C=C2\CS/C(=C\c3ccc(C)o3)C2=O)o1	-9	-1	1	67*
COc1ccc(-c2cncc3ccc(C(=O)NCc4ccncc4)nc23)cc1	77*	-1	-2	14
COc1ccc(N=Cc2c(O)n(-c3ccccc3F)c(=O)[nH]c2=O)c(OC)c1	0	1	0	6
O=C(CSc1ccccc1)N1CCOc2ccc(-c3ccncc3)cc21	34*	0	-1	11
O=C(Cc1ccc(F)cc1)Nc1cc(-n2ccnc2-c2ccccc2)ccn1	39*	0	-1	-6
COc1ccccc1C1C(C(=O)Nc2nc3ccccc3s2)=C(C)NC2=C1C(=O)CCC2 (stereo not given)	-4	0	2	3
COc1ccc(CNCC2CCC(C(=O)O)CC2)cc1 (stereo not given)	7	0	2	4
CCOc1ccc(Br)cc1C1C2=C(CCCC2=O)N(CC(=O)O)C2=C1C(=O)CCC2	4	1.9*	0	-12
C/C(=N/NC(=O)c1ccccn1)c1cccc([N+](=O)[O-])c1	-21	0	-3	18
CCCC(c1nnnn1Cc1ccc2c(c1)OCO2)N1CCN(Cc2ccccc2)CC1 (stereo not given)	7	0	1	-1
CC1(C)N=C(N)Nc2nc3ccccc3n21	5	0	0	11
CCOc1cccc(NC(=O)/C(C#N)=C\c2ccc(OCC(=O)O)cc2)c1	0	0	1	6
CC(=O)Nc1nc(-c2ccc3c(c2)NC(=O)CO3)cs1	58*	0	0	6
O=[N+]([O-])c1cc(OCC(F)(F)C(F)F)cc(Oc2ccccc2)c1	-15	0	1	18
C/C(CC(=O)Nc1ccc(C)cc1)=N\NC(=O)c1cccc(O)c1	35*	0	-3	9
CCOC(=O)C(CC)/C(C)=N\NC(=O)c1ccccc1[N+](=O)[O-] (stereo not given)	2	1	0	9
COc1cc(/C=N/n2c(C)nnc2C)ccc1OS(=O)(=O)c1cc(C)ccc1C	1	0	-1	-2
COc1ccc(CC(=O)Nc2ncc3ccc(-c4cn[nH]c4)cc3c2Cl)cc1	40*	1	1	14
Cc1cc(O)cc(O)c1/C=N/NC(=O)c1ccc2c(c1)OCCO2	56*	0	-1	9
Oc1ccc(O)c(Cc2nc3ccccc3s2)c1	53*	0	4	2
CCN(CC)c1ccc(C(=O)c2ccc(N(CC)CC)cc2)cc1	34*	0	2	1
SMILES	TEAD-YAP inh	FBW7 activator	GPR151 activ	MITF primary
Cc1ccc(-n2c(SCC(=O)NCc3ccco3)nc3n[nH]c(C)c3c2=N)cc1C	56*	0	3	0
O=Cc1cccc(OCC(=O)NCc2ccccc2)c1	7	0	3	3
COc1cccc(CNC(=O)c2cc3oc4ccccc4c3n2C)c1OC	36*	0	0	15
N#Cc1cc2c(nc1SC1CC(=O)N(c3ccccc3)C1=O)CCC2 (stereo not given)	39*	0	1	-9
COc1ccccc1C(=O)Nc1cccc(N2CCC(NCCc3ccco3)CC2)c1	44*	0	0	3
O=C(COc1ccc(Cl)cc1[N+](=O)[O-])N1CCCC1	-2	0	0	4
N[C@H]1CC[C@@H](C(=O)Nc2ccc3cnccc3c2)C1	36*	0	0	7

Screening results deposited in PubChem by The Scripps Research Institute Molecular Screening Center.
